# Assay results published in ChEMBL document CHEMBL4513216, “Probing the Open Global Health Chemical Diversity Library for Multistage-Active Starting Points for Next-Generation Antimalarials” (ACS Infect Dis, 2020).
# About 8,600 (12%) of roughly 69,000 compounds showed an effect of 50% or more. Many of the other results were omitted from the sample, so strong results are more common in it than they were.
# Test system: Plasmodium berghei
# Experiment: Screen against P. berghei liver stage (PbLuc), transformed with Luciferase, at 10uM
# Assay type: functional, HepG2
# Details: tested at 10 uM
row,SMILES,INHIBITION
1,COC[C@@]12CCO[C@@H]1CCN(C(=O)C1CCOCC1)C2,13.1%
2,Cc1cc2c(c(=O)n1CCC(=O)O)C=CC(C)(C)O2,10.9%
3,CC(O)c1cn(CC2CCN(C(=O)CN(C)C(C)C)CC2)nn1 (stereo unspecified),8.51%
4,O=C(CCN1CCc2ccccc21)N1C[C@@H](O)[C@H](N2CCCC2)C1,56.8%
5,CC(C)(C)OC(=O)N1CCCc2ccc(NCc3cc[nH]c3)cc21,92.1%
6,Cc1ccnc(NCCCN2CCc3ccccc32)n1,3.58%
7,CCn1cc(NC(=O)NCC(O)COc2ccccc2)cn1 (stereo unspecified),60.5%
8,CSc1nc(N)c2c(n1)N=C1COC(=O)C1C2c1cccc(O)c1 (stereo unspecified),25.1%
9,CCNC(=O)C(C)NC(=O)Nc1ccccc1Cl (stereo unspecified),62.9%
10,Cc1nc(CN2CCC(c3nc4cc(Cl)ccc4o3)CC2)oc1C,-6.88%
11,COC[C@H]1CNC(=O)[C@@H]2CCN(Cc3ccc(F)cc3)CC[C@H]12,34.4%
12,C[C@@H](O)CNC(=O)CCc1nc2cccnc2[nH]1,-2.13%
13,CC1CN(CC(=O)Nc2cccnc2)CCN1c1nccs1 (stereo unspecified),52.7%
14,CN(C)CCCNCCC(Cc1ccccc1)C1CCOC(C)(C)C1 (stereo unspecified),56.7%
15,O=c1[nH]c2ccc(S(=O)(=O)N(CCO)Cc3ccncc3)cc2[nH]1,17.5%
16,OCCOc1cc(F)ccc1NCc1ccc(F)c(F)c1,-16.8%
17,COc1ccc(NC(=O)CSc2ccc3nncn3n2)c(OC)c1,27%
18,CC(C)NC(=O)CNC(=O)N1CCc2c([nH]c3ccc(Cl)cc23)C1,-22.9%
19,COCCN1CCC(CNC(=O)C2(c3ccccc3)CCOCC2)C1 (stereo unspecified),5.9%
20,CS(=O)(=O)NCC1CCCN(C(=O)Nc2cccc3ccccc23)C1 (stereo unspecified),-31.3%
21,CS(=O)(=O)CCn1ccc(NC(=O)Cc2ccccc2Cl)n1,25.2%
22,CCN1CCN(c2ccc(NC(=O)CC(C)C)c(C)c2)CC1,35.7%
23,COc1cccc2cc(CNC(=O)N3CCCC(O)C3)oc12 (stereo unspecified),42.7%
24,Cc1cnc(CNCc2cn(CCN3CCSCC3)nc2C)cn1,4.68%

row,SMILES,INHIBITION
1,CC(=O)N1CC2(CCN(C(=O)c3ccoc3)C2)C1,27.6%
2,COC(=O)N1CCN(Cc2ccccc2Cl)CC1,33.7%
3,CCc1nc(CN2CCN(C(=O)c3cncnc3CC)CC2)cs1,-86.365%
4,Cc1cc(CN2CC[C@H]3C[C@@H](c4nc(C5CC5)cs4)O[C@@H]3C2)no1,68.4%
5,O=C(NCc1csc(Br)c1)N1CCOCC1,-6.865%
6,c1nc(N2CCCC2Cn2cncn2)c2sccc2n1 (stereo unspecified),10.65%
7,Cc1ncnc2c1CCN(c1ccccn1)CC2,-15.6%
8,COc1ccc(C(=O)Nc2ccc3c(c2)C(=O)NC3)cc1Br,-64.3%
9,COCCNC(=O)CN1CCCC1c1c(C)nn(C)c1Cl (stereo unspecified),36.1%
10,COCCOc1ccc(CNc2nc3ccccc3nc2N)cn1,80.9%
11,Cn1nccc1-c1nnn2c1COCC(CNC1CCOCC1)C2 (stereo unspecified),45.7%
12,CCCOc1ccc(Cl)cc1CNc1ncnc2oc(C)nc12,45.4%
13,c1cc2ccc(N3CCN(Cc4ccc5c(c4)OCO5)CC3)nc2[nH]1,44.7%
14,CC(C)n1c(C(=O)N2CCCC2)nc2c1CCN(c1ncccn1)C2,33.4%
15,CN(CCO)c1ncc(-c2ccc(NC(=O)[C@@H]3CCCCN3)cc2)cn1,-4.82%
16,Cn1cc(CN2CCC(F)(F)C3(CCN(c4cccc(F)c4)C3)C2)cn1 (stereo unspecified),-0.371%
17,CCS(=O)(=O)N1CCC(c2nc(C)c(C)c(N3CCCC3)n2)CC1,22.35%
18,N#CCCCOc1cccc(CN2CCCC2c2ccc[nH]2)c1 (stereo unspecified),43.1%
19,CC(=O)NCc1noc2c1CN(Cc1cnn(C)c1)CC2,46.7%
20,Cc1noc(CN(Cc2cccs2)C2CC2)n1,47.3%
21,Cc1noc(CN2CC=C(c3c[nH]c4ncccc34)CC2)n1,74.7%
22,COCCN1CCN(Cc2cnc(C(C)C)nc2)CC1,53.2%
23,CCc1nc(C)c(C(=O)NCCNc2ncccn2)s1,29.1%
24,CCCS(=O)(=O)NCc1cccnc1OCC,-1.53%

row,SMILES,INHIBITION
1,CC(NC(=O)CCn1cncn1)c1nnc2n1CCCCC2 (stereo unspecified),39.2%
2,O=C(CN1CCC(c2nnc(C(F)(F)F)o2)CC1)NCc1ccccc1,-3.48%
3,CC(C)S(=O)(=O)N1CCC(c2cc3n(n2)[C@@H](C(F)(F)F)C[C@@H](C)N3)C1 (stereo partly specified),27.3%
4,CC(C)n1ccnc1C1CCN(Cc2ccc(C(F)(F)F)c(F)c2)CC1,42.5%
5,COC(=O)C1=C(C)N=C2SCC(=O)N2C1c1cn(C)nc1C (stereo unspecified),12.6%
6,O=C(O)c1cc2c(nc1-c1ccoc1)CCN(Cc1ccco1)CC2,34.6%
7,O=C(c1ccoc1)N1CCC2(CC1)COC(COc1ccccn1)C2 (stereo unspecified),73.6%
8,Cc1cc(C)nc(N2CCC(c3ccnc(N(C)C)n3)CC2)n1,75.9%
9,O=C(NCCNc1ccccn1)Nc1cc(C(F)(F)F)c[nH]c1=O,7.4%
10,CC(NC(=O)CCn1c(=O)oc2ccccc21)c1ccccn1 (stereo unspecified),8.65%
11,CSc1[nH]nc(NC(=O)c2ccccc2)c1C#N,23.1%
12,Cc1cnn(CC2CCCN2Cc2nccn2CC(F)(F)F)c1 (stereo unspecified),-10.1%
13,Cc1ccc(OCCCNC(=O)Cc2nc3ncccn3n2)cc1,27.7%
14,CN1CCC(Oc2ccc(-n3ccnc3-c3ccncc3)cc2)CC1,49.4%
15,Cc1nn(C)c(Cl)c1C1CCCN1CC(=O)N1CCCCC1 (stereo unspecified),-3.21%
16,Cn1ncc(NC(=O)c2noc3c2CCCC3)c1C(N)=O,2.6%
17,CC1c2ncc(CN3CCN(C)CC3)n2CCN1Cc1ccc(F)cc1 (stereo unspecified),11.5%
18,Cc1ccc(-c2nc(C3CCN(C(=O)c4cnn(C)c4)CC3)no2)cn1,30.5%
19,Cc1ccc(-n2nnc(C(=O)NC(C)C)c2C2CC2)cc1,15.5%
20,Cc1nonc1OCCNC(=O)CCCc1ccc(Cl)cc1,57.8%
21,Cc1nn(C)c(C)c1S(=O)(=O)NCC(C)(O)c1ccc2c(c1)OCO2 (stereo unspecified),34.3%
22,Cc1ccccc1N1CCCN(c2ccncn2)CC1,80.7%
23,C[C@@H]1CN(C2CCN(c3ccccc3F)CC2)C[C@]1(C)O,47.9%
